# Assay outcomes deposited in PubChem BioAssay by ICCB-Longwood Screening Facility, Harvard Medical School.
# The full list was thinned out, with hits kept by preference.
# VACV E9 pol inh – vaccinia E9 polymerase processive synthesis inhibitors, primary screen, biochemical, absorbance. Vaccinia virus DNA polymerase (E9) processive complex. in vitro processive DNA synthesis, absorbance read-out; stronger effect = lower value. normalized absorbance, % (concentration not given with the values). 46,000 compounds, 0.94% hits; in the data active = normalized absorbance mostly below about 85%, no sharp cut-off; inactive = mostly above about 86%
# Numbers without * were called inactive.
SMILES,VACV E9 pol inh
CC1CCCC(C)N1CC(O)Cn1cc(/C=N/O)c2ccccc21 (configuration not stated),98.7
CCN(CC)C(=O)c1cc(-c2ccco2)nc2ccccc12,87.2
O=C(c1ccc2c(Cl)c3c(nc2c1)CCCC3)N1CC=C(c2ccccc2)CC1,90.8
COc1cccc(S(=O)(=O)N2CCCC2)c1,97.9
CC(=O)Nc1ccc(C(=O)OCC(=O)Nc2ccc3ccccc3c2)cc1,74.0
Cc1cccc(CN2CCN(C(=O)CC(C)C)CC2)c1,59.3*
CC1CCCC(NC(=O)Cn2ncc3c(Cl)cccc32)C1C (configuration not stated),102.6
CCN1CCCC1CNC(=O)c1nnc(Cc2cccc(F)c2)o1 (configuration not stated),108.1
Cc1ccc2oc(-c3ccccc3)c(C(=O)O)c(=O)c2c1,87.4
CCc1ccc2oc(-c3ccccc3)cc(=NCc3cccnc3)c2c1,79.8*
N=C(N)SCc1ccccc1,95.9
CC(O)CCc1sc2ccccc2[n+]1C (configuration not stated),101.0
CCc1ccccc1-n1c(SCc2cc(=O)n3ccccc3n2)nc2[nH]ncc2c1=O,98.1
CCOc1cc(C(=O)O)ccc1OCC(C)C,100.3
CCC(=O)NC(Nc1sc2c(c1C(N)=O)CCCC2)(C(F)(F)F)C(F)(F)F,99.7
O=C1CC(c2ccccc2)SC(c2ccccc2)C1 (configuration not stated),100.2
O=C1C(=O)N(CCN2CCOCC2)C(c2ccccc2F)/C1=C(\O)c1ccccc1 (configuration not stated),90.3
C1=C[C@H]2c3ccccc3N[C@@H](c3cccc(OC4CSC4)c3)[C@H]2C1,100.0
CC(NC(=O)Cc1ccccc1)P(=O)(O)c1ccccc1 (configuration not stated),103.0
COc1ccc(-c2nn(-c3ccccc3)cc2C(=O)N2CCCCC2)cc1OC,98.8
CC1=NN2C(=N)/C(=C/c3cn(CCOc4c(C)cccc4C)c4ccccc34)C(=O)N=C2S1,100.6
CCOC(=O)c1c(NC(C)=O)sc(Br)c1-c1ccc(C)cc1,89.0
COc1ccc(-c2cc3ccccn3c2C(=O)c2cccnc2)c(OC)c1,43.8*
CC1CCN(C(=O)c2cc3c(s2)-c2ccc(Cl)cc2SC3)CC1,95.8
Cc1cc(Cl)ccc1NS(=O)(=O)c1ccc2c(c1)[C@H]1C=CC[C@H]1[C@@H](c1ccccc1)N2,100.7
SMILES,VACV E9 pol inh
Brc1ccc2noc(-c3ccccc3)c2c1,100.3
Cc1cccc(C(=O)OCC(=O)NCc2ccccc2Cl)c1O,94.3
Cc1ccc(-c2csc3ncnc(SCCC(=O)O)c23)cc1,96.1
CCOC(=O)N1CCN(C(=O)c2ccc3c(c2)sc2nc(-c4ccc(OC)cc4)cn23)CC1,98.6
CCCc1cc(C2C(C#N)=C(N)Nc3oc(OC)nc32)ccc1OC(C)C (configuration not stated),100.8
CCOc1ccc2nc(NN)sc2c1,22.5*
COC(=O)c1ccc(Nc2ccccc2)cc1,102.1
O=C(Cc1cccc2ccccc12)N1CCN(Cc2ccccc2)CC1,101.9
COC(=O)c1ccc(NCC(=O)c2ccc(OC)cc2)cc1,96.4
COc1ccc(C=Nc2ccccc2)cc1,101.1
CCC(=O)Nc1cccc(-c2nc3ccccc3s2)c1,100.2
CN(C)C=NC(=S)c1ccc(-c2cccs2)s1,77.8*
COC(=O)c1ccc(NC(=S)N(C(C)C)C(C)C)cc1,94.9
CC(=O)Nc1ccc(S(=O)(=O)N2CC(C)OC(C)C2)cc1 (configuration not stated),100.2
Clc1cccc(OCCN2CCN(c3ccccc3)CC2)c1,100.5
CC[C@@]1(O)C[C@H](O[C@H]2C[C@H](N(C)C)[C@H](O)[C@H](C)O2)c2c(cc3c(c2O)C(=O)c2c(O)cccc2C3=O)[C@H]1C(=O)OC,8.9*
Cc1cc(NC(=O)Cc2cccc(C(F)(F)F)c2)n(-c2ccccn2)n1,91.7
OC(CN1CCNCC1)Cn1c2ccc(Br)cc2c2cc(Br)ccc21 (configuration not stated),31.4*
Cc1ccc2oc(-c3ccccc3)cc(=NCCO)c2c1,48.6*
Clc1ncc(CN2CCc3ccccc3C2)s1,123.0
CC(C)c1ccc([C@@H]2Nc3ccc(C(=O)O)cc3[C@@H]3C=CC[C@@H]32)cc1,23.2*
Cc1cccc(C)c1OCC(=O)N1CCc2ccccc21,94.6
Fc1ccc(-c2onc3ccc(-c4ccn[nH]4)cc23)cc1,79.2*
CC(C(=O)NC(C)(C)C)n1c(C(F)(F)F)nc2ccccc21 (configuration not stated),109.6
COc1ccc(CCNC(=O)c2c(Cl)nc3sccn23)cc1,99.6
SMILES,VACV E9 pol inh
COC(=O)C(C(=O)OC)C(Nc1ccccc1)c1ccccc1 (configuration not stated),20.0*
CCCn1c(=O)c(-c2nc3ccccc3c(=O)[nH]2)c(O)c2ccccc21,98.9
CCN(CC)C(=O)c1cn(-c2ccccc2)nc1-c1ccccc1,100.0
CCN1CCCC1CNC(=O)c1noc2c1COc1ccc(C)cc1-2 (configuration not stated),63.3*
COc1cc2cc(C)nc(C)c2cc1OC,68.0*
CCOC(=O)c1ccc(N2C(=O)NC(C(F)(F)F)(C(F)(F)F)C3=C2CC(C)(C)CC3=O)cc1,97.4
CC1CN(CCC(=O)Nc2ccc3c(c2)OCCO3)CC(C)O1 (configuration not stated),84.1
Cc1ccc(/C(O)=C/c2nc3ccccc3[nH]c2=O)cc1C,99.5
CCn1c2ccccc2c2cc(CN3CCN(Cc4cccc(C)c4)CC3)ccc21,99.4
COc1ccccc1CC(=O)N1CCCC(C)C1 (configuration not stated),99.9
N/N=C1\CCCc2c1[nH]c1ccc(C(=O)NN)cc21,46.0*
N#CC1=C(N=Cc2cc(Cl)cc(Cl)c2O)CCC1,83.0*
COc1ccc(-n2cnc3cc(NC(=O)c4cccs4)ccc32)cc1,98.3
CC(CC#N)C(=O)c1ccc(Cl)cc1 (configuration not stated),106.8
CCOC(=O)c1sc2nc(N)c(C#N)c(-c3ccc(Cl)cc3)c2c1N,100.9
CC1CCCCC1N1CCC(CNC(=S)Nc2cccc(Cl)c2)C1 (configuration not stated),106.9
COc1ccc(NC(=O)c2cccn(OCc3ccccc3)c2=O)cc1,100.9
Cc1nn(-c2ccccc2)c2oc(=O)c(NC(=O)c3ccc(F)cc3)cc12,85.2
COC(=O)c1sc2ccccc2c1NC(=O)Cc1ccccc1,100.9
C=C1c2c(Cl)ccc(O)c2C(O)=C2C(=O)[C@]3(O)C(O)=C(C(N)=O)C(=O)[C@@H](N(C)C)[C@@H]3[C@@H](O)[C@H]12,100.7
COC(=O)NC(=C(Cl)Cl)c1ccc(C)c(F)c1,92.7
CC1CCCN(Cn2cnc3ccccc32)C1 (configuration not stated),101.8
CN(C)S(=O)(=O)c1ccc(C(=O)Nc2sc3c(c2C#N)CCC3)cc1,105.6
CC1=C/C(=C/c2ccco2)C(=O)O1,99.6
O=C(O)c1ccccc1N=Cc1ccco1,99.9
Cc1cc(C)nc(Nc2ccc(C(=O)OCC(C)C)cc2)n1,105.0
